From PubChem
Exocytosis inh: lytic granule exocytosis inhibition; inhibition, % at 10 µM; TALL-104 LAMP-1 surface exposure, flow cytometry; cells stimulated with thapsigargin and PMA; AID 651702; hit rate 0.66% among 360,000;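 active = inhibition above about 55%, limit read from the data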
B2AR ag: activates human beta-2 adrenergic receptor causing internalization. P07550. Am2.2-beta2AR cells, FAP receptor internalization, flow cytometry. response, % (test concentration not listed). hit rate 0.43% among 340,000;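 active = response above a set limit, near 3 SD of response in nonfluorescent compounds, cut at about 42% in these data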
TLR4-MyD88 BLA: inhibitors of human TLR4-MyD88 binding | O00206+Q99836 | HeLa CL3-4 TLR4/MyD88 BLA complementation, FRET ratio | hit rate 0.18% among 200,000 | inhibition, % at 8.4 µM; in the data active = inhibition above about 25%;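 also: 0% = vehicle and 100% = reference inhibitor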
NOD2 RIPK2 PPI: NOD2-RIPK2 protein interaction inhibition | hit rate 0.38% among 360,000 | inhibition, % at 4.98 µM | CHO BLA complementation NOD2-RIPK2, CCF4 ratio | O43353; in the data active = inhibition above about 21%;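 also: 0% = vehicle only and 100% = reference blocker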
TLR9-MyD88 inh: inhibitors of human TLR9-MyD88 binding. hit rate 0.21% among 340,000. AID 504734. CHO BLA complementation TLR9-MyD88, CCF4 FRET ratio. inhibition, % at 4.98 µM. Q9NR96+Q99836;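 active = inhibition above the mean over all tested compounds plus 3 SD, cut at about 21% in these data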;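 also: 0% = DMSO only wells and 100% = clavulanate BLA inhibitor control wells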
ABHD5 PLIN5 PPI: ABHD5-PLIN5 protein interaction inhibition | Q00G26+Q8WTS1 | inhibition, % at 4 µM | Split G. princeps luciferase complementation, luminescence, 4 h | hit rate 0.78% among 360,000;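 active = inhibition above the mean inhibition across every tested compound plus 3 SD, cut at about 22% in these data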;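 also: 0% = DMSO only wells and the 100% control is not disclosed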
The depositor's hits bear a star; . = no result given. The list is not random: actives were taken first. Their share in the collection is about 2%.

SMILES | Exocytosis inh | B2AR ag | TLR4-MyD88 BLA | NOD2 RIPK2 PPI | TLR9-MyD88 inh | ABHD5 PLIN5 PPI
C#CCOCCOCCOCCNc1nc(N2CCN(C(=O)[C@H](Cc3ccc(O)cc3)n3cc([C@@H](N)C(C)CC)nn3)CC2)nc(N2CCN(C(=O)[C@H](CCCCN)n3cc([C@@H](N)CC(C)C)nn3)CC2)n1 (some centres not stated) | . | . | -4 | . | . | .
NS(=O)(=O)c1ccc(CCNC(=O)CSc2nc3c(sc(=S)n3-c3ccccc3)c(=O)[nH]2)cc1 | -5 | . | . | -4 | -2 | -5
Nc1c(C(=O)Nc2ccccc2)c2nc3ccccc3nc2n1-c1ccc(O)cc1 | -3 | 1 | . | -4 | -9 | 23*
CC1CCc2c(sc3nc(C(C)(C)C)nc(N4CCN(C(=O)CCl)CC4)c23)C1 (configuration not stated) | -5 | 50* | . | 13 | -11 | 18
CCC(=C(c1ccc(OC)cc1)c1ccc(OC)cc1)c1cn(CC(O)CN(CCO)CCO)c2ccccc12 (configuration not stated) | 72* | 10 | 6 | -6 | -8 | 12
c1ccc(CNc2nc(NCc3ccccc3)c3ccccc3n2)cc1 | 61* | 72* | . | 1 | -10 | 11
O=C(NCc1ccco1)c1ccc(-c2ccc3nccn3c2)cc1 | 3 | . | . | -4 | . | 22*
C=CCN1C(=O)/C(=C/c2ccsc2)SC1=S | -1 | 44* | -7 | -1 | -8 | -1
O=C(Nc1ccc2c(c1)OCCO2)C(c1cc2ccccc2o1)N1CCN(C/C=C/c2ccccc2)CC1 (configuration not stated) | 8 | . | . | 7 | . | 13
CCN(CC)c1ccc(N=C2C=CC(=O)C=C2NC(C)=O)cc1 | 2 | . | . | -8 | . | -1
CCOC(=O)C1=C(Cc2ccc(Cl)cc2)C(=O)c2ccccc2C1=O | 93* | -335 | 8 | 29* | 2 | 42*
CN1C(=CC=C2C=C(I)C(=O)C(I)=C2)C(C)(C)c2ccccc21 | 89* | 39 | . | 0 | 7 | 1
O=C(NCc1cccnc1)c1csc([C@H]2C[C@H](O)[C@@H](CO)O2)n1 | 0 | . | . | -4 | . | 3
NC(=O)C1CCN(C2=C(Cl)C(=O)c3ccccc3C2=O)CC1 | 30 | 46* | 7 | 6 | 3 | -44
Cc1oc(C(C)(C)C)cc1C(=O)Nc1cccc(/C=C\C(=O)O)c1 | -2 | -24 | 4 | -4 | -5 | 23*
O=C(Nc1ccccc1)c1ccccc1OCc1ccc(F)cc1 | -2 | -9 | . | 2 | 2 | 0
Nc1nc(-c2ccccc2)c(N=Nc2cccc3ccccc23)s1 | 5 | 24 | -2 | -15 | -5 | 23*
O=C(NCc1ccc(F)cc1)C(c1cccnc1)N(C(=O)c1csnn1)c1ccccc1 (configuration not stated) | 9 | -6 | . | 9 | -4 | -2
CN1CCN(C2Cc3cc(F)ccc3Sc3ccc(Cl)cc32)CC1 (configuration not stated) | 47 | 11 | . | 6 | -2 | 13
O=C(O)C(c1ccccc1)N1C(=O)/C(=C\c2ccc(-c3ccc(Br)cc3)o2)SC1=S (configuration not stated) | 1 | -108 | . | 6 | 3 | 6
Cc1ccccc1S(=O)(=O)NC(=O)C1(C)CCN1C(=O)CC(c1ccccc1)c1ccccc1 (configuration not stated) | 29 | . | . | 2 | . | -2
COC(=O)c1cccc(C23CC4(C2)[C@H](CN(Cc2ccc(C(F)(F)F)cc2)[C@@H]4c2ccccc2)C3c2ccc(Cl)nc2)c1 (some centres not stated) | 77* | -1 | . | -7 | -6 | -4
COc1ccc(C(=O)c2coc3c2C(=O)C(=O)c2ccccc2-3)cc1 | 98* | 2 | . | -1 | 3 | 11
CN(C)c1nc(N)nc(CSc2nnnn2-c2ccc(Cl)cc2)n1 | -4 | . | . | 3 | . | -2
CCCCNC(=O)C1=C(N)C(C(=O)Nc2ccc(C)c(S(=O)(=O)N3CCCCC3)c2)SC1=Nc1ccc(C)cc1C (configuration not stated) | -1 | 5 | -4 | 5 | 7 | 24*
SMILES | Exocytosis inh | B2AR ag | TLR4-MyD88 BLA | NOD2 RIPK2 PPI | TLR9-MyD88 inh | ABHD5 PLIN5 PPI
COc1ccc2cc(CN(Cc3ccco3)C(c3nnnn3C3CCCCC3)C(C)C)c(=O)[nH]c2c1 (configuration not stated) | 5 | 16 | 6 | -10 | 1 | 22*
O=C(OCc1ccccc1)N1CCC2CC1c1ccc(/C=C/CCCCl)cc12 (configuration not stated) | 1 | . | . | 9 | . | 3
CC(=O)OCCCNc1cc(Sc2ccc(Cl)cc2)c2nonc2c1[N+](=O)[O-] | 64* | 50* | 2 | -5 | 6 | -1
CCOC(=O)N1CCC2(CC1)C(C(=O)C13CC4CC(CC(C4)C1)C3)C2(C#N)C#N (configuration not stated) | 71* | 4 | -4 | -6 | 0 | -5
C#CCOCCOCCOCCNc1nc(N2CCN(C(=O)CCCCCCCCCCNC(=O)[C@@H](CCC(=O)O)n3cc(CCCCCN)nn3)CC2)nc(N2CCN(C(=O)CCCCCCCCCCNC(=O)[C@H]([C@@H](C)CC)n3cc(CCCCCN)nn3)CC2)n1 | 17 | 52* | . | -1 | 5 | 51*
Cc1ccc(C)c(N2CCN(C(C(=O)NC3CCCC3)C(C)C)CC2)c1 (configuration not stated) | -4 | . | . | 0 | . | 5
CCCCNc1ccc(C(CC(N)=O)NC(=O)Cc2cccc3ccccc23)cc1[N+](=O)[O-] (configuration not stated) | 1 | -3 | . | -6 | -2 | -3
O=C1C=CC(=O)N1CCCCCCN1C(=O)C=CC1=O | . | . | -5 | . | . | .
COc1ccc(NC(=O)Nc2ccc([N+](=O)[O-])cc2)cn1 | -17 | 9 | . | -7 | -15 | 7
CN(c1ccccc1)S(=O)(=O)c1ccc(C(=O)NCc2ccc(F)cc2)cc1 | 1 | -8 | . | 4 | -5 | -6
CNc1ccc(Br)cc(C(=O)/C=C/c2ccc(OC)cc2)c1=O | 4 | -6 | 9 | -9 | 6 | 12
CC(=O)c1c(C)[nH]c(C(=O)COC(=O)Cc2ccccc2F)c1C | 1 | 59* | . | -11 | 0 | -1
